G9a block: blocks human histone lysine methyltransferase G9a; Q96KQ7; G9a H3K9 monomethylation, AlphaScreen, 2 h; Potency, µM (highest dose often 102 µM), for the others: at the top dose activity, negative = inhibition, usual class: inhibitors; 350,000 compounds, 8.8% hits; AID 504332; also: % is scaled to controls: 0 for no effect and ±100 for the full control effect; nearly all actives have a fitted effect of over 75% in size
Target sequence (Q96KQ7 913-1193 limits assumed): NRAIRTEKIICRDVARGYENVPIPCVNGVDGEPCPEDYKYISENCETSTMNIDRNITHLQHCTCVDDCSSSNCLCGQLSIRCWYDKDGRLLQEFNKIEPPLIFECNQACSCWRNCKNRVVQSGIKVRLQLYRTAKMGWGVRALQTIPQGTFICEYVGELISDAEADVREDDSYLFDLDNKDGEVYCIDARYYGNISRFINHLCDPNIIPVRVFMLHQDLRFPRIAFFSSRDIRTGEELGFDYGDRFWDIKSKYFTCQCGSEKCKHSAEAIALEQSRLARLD
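Using a bead-based AlphaScreen, monomethylated H3K9 product from 2 h room-temperature reactions (G9a 20 nM, peptide 500 nM, SAM 20 uM) was detected with 0.5 ug/mL rabbit anti-H3K9me1 antibody.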
JMJD2A Tudor inh: JMJD2A Tudor domain (human) inhibition; Potency, µM (doses to about 114 µM), without a hit: at the top dose activity change, negative = inhibition, hits mostly inhibitors; 390,000 compounds, 4.4% hits; O75164; AID 504339; AlphaScreen JMJD2A-Tudor / H3K4me3 peptide binding; also: % is scaled to controls: 0 for no effect and ±100 for the full control effect; nearly all actives have a fitted effect of over 50% in size
HP1b chromo inh: blocks HP1-beta chromodomain binding to methylated histone tails; P83916; AlphaScreen HP1-beta / biotin-H3K9me3 peptide binding; Potency, µM (series often up to 114 µM), for inactives: at the highest dose activity change, negative = inhibition, hits mostly inhibitors; 390,000 compounds, 0.56% hits; also: nearly all actives have a fitted effect of over 70% in size
Target sequence (P83916 whole entry, looked up): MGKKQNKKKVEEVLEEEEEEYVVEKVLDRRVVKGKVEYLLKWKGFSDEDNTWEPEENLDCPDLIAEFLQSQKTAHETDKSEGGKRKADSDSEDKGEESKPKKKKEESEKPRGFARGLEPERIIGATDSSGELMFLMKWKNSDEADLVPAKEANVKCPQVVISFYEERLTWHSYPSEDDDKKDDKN
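Compound inhibition of the preformed complex between 50 nM HP1-beta and 50 nM biotinylated H3K9me3 peptide was read by AlphaScreen. Buffer was PBS pH 7.4 with 0.01% Tween-20. Incubations ran 30 min at room temperature, with 10 ug/mL donor/acceptor beads.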
Sfp PPTase inh: Sfp phosphopantetheinyl transferase inhibition | AID 1490 | Potency, µM, without a hit: largest response in the series, negative = inhibition, usual class: inhibitors | 310,000 compounds, 3.5% hits | Biochemical Sfp PPTase activity, qHTS;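 also: the enzyme is Sfp with the accession as filed and its product quenches rhodamine fluorescence; 0% = enzyme reaction without inhibitor and -100% = no enzyme wells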
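Step 1, compound plus 15 nM Sfp-PPTase, 15 min, room temperature. Step 2, add rhodamine-CoA (5 uM) and BHQ-2-YbbR (12.5 uM). Step 3, read 525/598 nm fluorescence at 0 and 30 min.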
BAZ2B inh: blocks human BAZ2B; Q9UIF8; AlphaScreen BAZ2B-H3K14Ac peptide displacement; Potency, µM (titrated, usually from 114 µM), without a hit: at the top dose activity change, negative = inhibition, actives largely listed as inhibitors; 360,000 compounds, 4.4% hits; AID 504333; also: % is scaled to controls: 0 for no effect and ±100 for the full control effect; nearly all actives have a fitted effect of over 60% in size
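BAZ2B 50 nM plus b-H3(5-23)K14Ac 50 nM, PBS pH 7.4/0.01% Tween-20, 30 min RT; compound added (max 110 uM), 30 min RT; streptavidin donor/Ni-chelate acceptor beads 10 ug/mL final, 20 min dark; AlphaScreen read.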
L3MBTL1 block: blocks human L3MBTL1. Q9Y468. AlphaScreen L3MBTL1–H3K9me1 peptide binding. Potency, µM (doses to about 57.1 µM), for the others: top-dose activity, negative = inhibition, hits mostly inhibitors. 230,000 compounds, 0.66% hits. AID 485360; also: % is scaled to controls: 0 for no effect and ±100 for the full control effect; nearly all actives have a fitted effect of over 60% in size
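AlphaScreen proximity signal between nickel-chelate acceptor and streptavidin donor beads (final 10 ug/mL) reports binding of 50 nM L3MBTL1 to 75 nM biotin-H3 K9me1 peptide; complex incubated with compounds 30 min at room temperature; cefsulodin titration as control.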
Numbers without * were called inactive; ! = a repeat was not active; [ ] = remark or other dose. An excerpt weighted towards active compounds, which were near 12% of everything screened. Calls follow the shape of the dose curve; as a rule, active = well fitted curve in the direction sought with a large enough effect; inconclusive = small, poorly fitted or top-dose-only effect, or another doubt; inactive = no such curve, though single readings can be large; an effect the other way counts as inactive or inconclusive. Potency is read from the fitted curve at half-maximal effect.

How did COc1cccc(Cn2c(=S)[nH]c3ccc(N4CCOCC4)cc3c2=O)c1 do in these assays?
G9a block: 6.6%[12.7 µM]; JMJD2A Tudor inh: -10.4%; HP1b chromo inh: 35.7%; Sfp PPTase inh: -17.2%; BAZ2B inh: 2.9%; L3MBTL1 block: -5.1%[11.4 µM]

How did O=C(CCc1ccccc1)OCCOC(=O)CCc1ccccc1 do in these assays?
G9a block: 231.1%; JMJD2A Tudor inh: 150.7%; HP1b chromo inh: 177.0%; Sfp PPTase inh: -8.5%; BAZ2B inh: 147.3%

Results for CC(=O)c1ccc(Nc2cc(C)nc3ncnn23)cc1 ?
G9a block: -7.0%; JMJD2A Tudor inh: inconclusive; HP1b chromo inh: 25.3%; Sfp PPTase inh: 10.6%; BAZ2B inh: -3.9%; L3MBTL1 block: -3.2%

What do the screens show for `COc1ccc(C2CC(=O)C(C(c3ccc(O)cc3)C3C(=O)CC(c4ccc(OC)cc4)CC3=O)C(=O)C2)cc1` (stereo unspecified)?
G9a block: 25.1µM*; Sfp PPTase inh: 35.5µM*; BAZ2B inh: -36.2%; L3MBTL1 block: -10.2%

Results for CCn1c(=O)c(C(=O)CN(C)Cc2ccc(F)cc2)c(N)n(Cc2ccccc2)c1=O ?
G9a block: 1.5%; JMJD2A Tudor inh: -16.5%; HP1b chromo inh: 4.3%; Sfp PPTase inh: 15.2%; BAZ2B inh: -9.7%; L3MBTL1 block: 9.0%

What do the screens show for `CN1CCC2(CC1)N=C(c1ccc(F)cc1)C(=S)N2C(=O)c1ccc(C(C)(C)C)cc1`?
G9a block: 10µM*; JMJD2A Tudor inh: 31.6µM*; HP1b chromo inh: 31.6µM*; Sfp PPTase inh: 50.1µM*; BAZ2B inh: 35.5µM*; L3MBTL1 block: -4.7%

What do the screens show for `Cn1c(NCCCCO)nc2c1c(=O)n(Cc1ccc(Cl)cc1)c(=O)n2C`?
G9a block: 8.4%[59 µM]; JMJD2A Tudor inh: -22.0%; HP1b chromo inh: 7.1%; BAZ2B inh: -17.9%

Results for CCCCCCC1/C(=N\NC(=O)c2ccccc2)CCC1C(=O)OC (stereo unspecified) ?
G9a block: 0.1%; JMJD2A Tudor inh: -11.4%; HP1b chromo inh: 46.9%; Sfp PPTase inh: 11.9%; BAZ2B inh: -13.9%

How did CCCc1cc(=O)[nH]c(SCC(=O)N(Cc2ccccc2)C(C)C)n1 do in these assays?
G9a block: 1µM*; JMJD2A Tudor inh: 3.2%; HP1b chromo inh: 24.5%; Sfp PPTase inh: 9.9%; BAZ2B inh: inconclusive

Results for N#C/C(=C\c1ccc(N2CCOCC2)c([N+](=O)[O-])c1)c1nc2ccccc2[nH]1 ?
G9a block: 0.6%[59 µM]; JMJD2A Tudor inh: inconclusive; HP1b chromo inh: -32.2%; Sfp PPTase inh: -8.9%; BAZ2B inh: 35.5µM*; L3MBTL1 block: -0.4%

How did COc1cc2ccccc2cc1C(=O)NC(=S)Nc1cc(C(=O)O)ccc1C do in these assays?
G9a block: inconclusive; JMJD2A Tudor inh: -24.1%; HP1b chromo inh: 8.9%; Sfp PPTase inh: -3.9%; BAZ2B inh: inconclusive

Results for C=CCNc1nc(Cl)nc(Nc2cc(Cl)ccc2OC)n1 ?
JMJD2A Tudor inh: inconclusive; HP1b chromo inh: -1.1%; Sfp PPTase inh: -1.1%; BAZ2B inh: 7.1%; L3MBTL1 block: -1.2%

Results for CCOC(=O)c1c(NC(=O)C2=C(C)NC(=S)NC2c2ccc(C)cc2)sc(C)c1C (stereo unspecified) ?
G9a block: 5.8%[59 µM]; JMJD2A Tudor inh: -16.4%; HP1b chromo inh: inconclusive; Sfp PPTase inh: 20µM*; BAZ2B inh: -27.7%; L3MBTL1 block: -2.1%

Results for CSc1nc(NCc2ccccc2)c2c3c(sc2n1)CN(C)CC3 ?
G9a block: 39.8µM*; JMJD2A Tudor inh: inconclusive; HP1b chromo inh: -2.1%; Sfp PPTase inh: inconclusive; BAZ2B inh: -13.8%; L3MBTL1 block: -9.4%

How did CNC1CC(N)[C@H](O)[C@@H](O[C@@H]2OC(CO)C3OC4(OC(C(N)CO)C(O)C(O)C4O)O[C@@H]3[C@H]2O)C1O (stereo partly specified) do in these assays?
G9a block: 17.8%[59 µM]; Sfp PPTase inh: 24.6%

Results for CN(C)CC(C)(C)CNS(=O)(=O)c1ccc(Cl)c(Cl)c1 ?
G9a block: inconclusive; JMJD2A Tudor inh: 17.8µM*!; HP1b chromo inh: -11.0%; Sfp PPTase inh: 3.4%; BAZ2B inh: inconclusive; L3MBTL1 block: 2.8%

Results for CCOC(=O)C1CCCN(C2CC(=O)N(c3cccc(C(F)(F)F)c3)C2=O)C1 (stereo unspecified) ?
G9a block: inconclusive; JMJD2A Tudor inh: 56.2µM*; HP1b chromo inh: 46.0%; Sfp PPTase inh: 50.1µM*; BAZ2B inh: -31.3%; L3MBTL1 block: -11.2%

What do the screens show for `CC(C(=O)Nc1ccc2c(c1)OCO2)N(C)CC(=O)Nc1ccccc1Cl` (stereo unspecified)?
JMJD2A Tudor inh: -8.4%; HP1b chromo inh: 35.6%; L3MBTL1 block: 1.0%

How did CCN(CC)CCNC(=O)c1cc(Nc2ccc(OC)c(OC)c2)nc2ccccc12 do in these assays?
G9a block: 70.8µM*; JMJD2A Tudor inh: inconclusive; HP1b chromo inh: -15.3%; Sfp PPTase inh: -9.5%; BAZ2B inh: 39.8µM*

How did CC(=O)N(CC1CCCO1)c1nnc(-c2ccccn2)s1 (stereo unspecified) do in these assays?
G9a block: 56.2µM*; JMJD2A Tudor inh: -26.8%; HP1b chromo inh: 41.0%; Sfp PPTase inh: -3.2%; BAZ2B inh: 50.1µM*; L3MBTL1 block: -0.8%

How did CN(C)c1ccc2cc(S(=O)(=O)O)cc(O)c2c1 do in these assays?
JMJD2A Tudor inh: 50.1µM*; HP1b chromo inh: inconclusive

What do the screens show for `CC(C)CN(CC(C)C)CC(O)Cn1cc(/C=C/C(=O)c2ccccc2)c2ccccc21` (stereo unspecified)?
G9a block: -3.8%[59 µM]; JMJD2A Tudor inh: -11.1%; HP1b chromo inh: 42.9%; BAZ2B inh: 89.1µM*

Results for Cn1ccs/c1=N\C(=O)Nc1cccc(Cl)c1 ?
JMJD2A Tudor inh: -8.9%; HP1b chromo inh: 47.1%; Sfp PPTase inh: 9.3%; BAZ2B inh: -6.4%; L3MBTL1 block: 6.8%

Results for CC(C)c1cc(C(=O)N2CCCC(CCC(=O)N3CCN(c4ccccn4)CC3)C2)no1 (stereo unspecified) ?
G9a block: 11.2%[59 µM]; JMJD2A Tudor inh: -2.1%; HP1b chromo inh: 19.1%; Sfp PPTase inh: 8.7%; BAZ2B inh: -5.1%; L3MBTL1 block: -4.9%

Results for O=C(NN1C(=O)NC2(CCCCC2)C1=O)c1ccc(-c2ccc([N+](=O)[O-])cc2)o1 ?
G9a block: 79.4µM*; JMJD2A Tudor inh: -33.7%; HP1b chromo inh: 1.2%; Sfp PPTase inh: 10.1%; BAZ2B inh: -28.6%
